Assay outcomes as filed in PubChem BioAssay.
In the library only some 2.2% were active in any assay of this set; here they are far more common.
APP 5UTR inh – inhibitors of APP translation via 5'UTR reporter, primary screen, APP 5'UTR luciferase, SH-SY5Y cells; hit rate 0.82% among 190,000; inhibition, % at 2 µM; SH-SY5Y APP 5'UTR-luciferase reporter, luminescence;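 active means inhibition above a set limit, derived from the sample mean plus 3 SD, cut at about 45% in these data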
BaF3 parental – parental Ba/F3 cell viability inhibition, counter-screen for JAK2V617F inhibitor project, murine pro-B, CellTiter-Glo luminescence | AID 1486, 2009 | inhibition, % at 5.6 µM | CellTiter-Glo ATP luminescence | hit rate 1.1% among 220,000;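 active means inhibition above a per-campaign cutoff, the mean inhibition of all tested compounds plus 3 SD, cut at about 27% in these data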;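 further: 0% = DMSO wells and 100% = JAK Inhibitor I control wells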
aSyn 5UTR inh – MLPCN primary screen, SNCA 5' untranslated region. alpha-synuclein 5'UTR reporter, inhibitor activity. inhibition, % (tested at 7.5 µM). hit rate 0.82% among 300,000. AID 1813, 2009; in the data active means inhibition above about 60%;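 further: H4 neuroglioblastoma cells stably carrying SNCA 5'UTR luciferase fusion; 0% = DMSO wells and 100% = positive control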
IEC-6 cytotox – cytotoxicity in IEC-6 intestinal epithelial cells, primary screen, cytotoxicity control for KLF5 inhibitor project, cell-based, luminescence | IEC-6 cytotoxicity, luminescence viability | inhibition, % at 5 µM | hit rate 0.78% among 290,000 | AID 1825, 2009; in the data active means inhibition above about 22%;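 further: 0% = plate median of test compound wells and 100% = cytotoxic reference compound wells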
Ba/F3 V617F tox – reduced viability of JAK2V617F-dependent Ba/F3 cells, primary screen, JAK2V617F inhibitor project, cell-based, Ba/F3 EpoR-JAK2V617F, luminescence; ATP luminescence; hit rate 1.1% among 220,000; inhibition, % at 5.6 µM;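 active means inhibition above the campaign mean plus 3 SD over all tested compounds, cut at about 24% in these data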;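 further: cytokine-independent growth of Ba/F3 cells driven by EpoR plus mutant JAK2; 0% = DMSO-treated cells and 100% = JAK inhibitor I control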
KLF5 inhibitor – KLF5 expression inhibitors, primary screen, DLD-1 cells, luminescence. hit rate 0.23% among 290,000. inhibition, % at 5 µM. DLD-1 KLF5 promoter-luciferase reporter;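 active means inhibition above a per-plate limit of that plate's mean compound inhibition plus 3 SD, cut at about 60% in these data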;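 further: 0% = DMSO wells and 100% = LY294002 at 200 µM; higher means less KLF5 promoter-driven luciferase light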
The depositor's hits bear a star.

Results for N=C(N)N=Nc1c(O)[nH]c2ccc(Br)cc12 ?
APP 5UTR inh: -11.4; BaF3 parental: 5.0; aSyn 5UTR inh: 6.2; IEC-6 cytotox: 3.5; Ba/F3 V617F tox: 5.9; KLF5 inhibitor: 19.0

How did O=S(=O)(Nc1ncccn1)c1ccc(NC(=S)NCc2cccnc2)cc1 do in these assays?
APP 5UTR inh: 6.9; BaF3 parental: 7.6; aSyn 5UTR inh: 9.7; IEC-6 cytotox: -2.5; Ba/F3 V617F tox: 0.6; KLF5 inhibitor: -19.1

How did COc1ccc(C2C(C#N)=C(N)Oc3cc(N)ccc32)cc1 (centres undefined) do in these assays?
aSyn 5UTR inh: 8.5; IEC-6 cytotox: 0.1; KLF5 inhibitor: -11.3

Results for Cc1cc2oc(=O)cc(Cn3ncc(Cl)c(Cl)c3=O)c2cc1Cl ?
APP 5UTR inh: 88.0*; BaF3 parental: 2.8; aSyn 5UTR inh: 3.4; IEC-6 cytotox: -4.7; Ba/F3 V617F tox: 0.6; KLF5 inhibitor: -22.2

What do the screens show for `Nc1ccc(Br)cc1-c1nc2ccccc2[nH]c1=O`?
APP 5UTR inh: -25.0; BaF3 parental: 100.1*; aSyn 5UTR inh: -102.0; IEC-6 cytotox: 38.8*; Ba/F3 V617F tox: 66.2*; KLF5 inhibitor: -32.0

How did Cc1n(CC(O)COCc2ccccc2)c2ccccc2[n+]1C (centres undefined) do in these assays?
APP 5UTR inh: 3.3; BaF3 parental: 13.0; aSyn 5UTR inh: 10.8; IEC-6 cytotox: 5.8; Ba/F3 V617F tox: 15.5; KLF5 inhibitor: 1.5

What do the screens show for `NC(=O)CN1C(=O)C(=O)N(Cc2ccccc2)C1=O`?
aSyn 5UTR inh: -14.9; IEC-6 cytotox: -0.7; KLF5 inhibitor: -30.4

What do the screens show for `Cc1ccc(Cn2ccsc2=NC(=O)COC(=O)c2ccc(NC(=O)CC#N)cc2)cc1`?
aSyn 5UTR inh: 2.3

Results for COc1ccc(NC(=O)CN2C(=O)COc3ccc(C)cc32)cc1 ?
aSyn 5UTR inh: 17.1; IEC-6 cytotox: -0.4; KLF5 inhibitor: -7.1

How did C=CCn1c(C)cc(C(=O)CN2NS(=O)(=O)c3ccccc3C2=O)c1C do in these assays?
APP 5UTR inh: 84.6*; BaF3 parental: 16.6; aSyn 5UTR inh: -31.9; IEC-6 cytotox: -1.7; Ba/F3 V617F tox: 4.4; KLF5 inhibitor: -87.9

What do the screens show for `CC(=O)OCCCN1C(=O)c2cccc3cc(Br)cc(c23)C1=O`?
aSyn 5UTR inh: 13.6; IEC-6 cytotox: 5.6; KLF5 inhibitor: -3.2

How did Cc1nc(C)n(C(C)CNC(=O)c2ccco2)n1 (centres undefined) do in these assays?
aSyn 5UTR inh: 16.6; IEC-6 cytotox: 1.4; KLF5 inhibitor: -18.7

Results for COc1cccc(N2CCN(C(=O)c3[nH]c(C)c(C(C)=O)c3C)CC2)c1 ?
APP 5UTR inh: 29.2; BaF3 parental: 35.2*; aSyn 5UTR inh: -2.2; IEC-6 cytotox: 16.5; Ba/F3 V617F tox: 20.9; KLF5 inhibitor: 41.0

How did O=C1C=C(c2ccccc2)C[C@H](c2cccs2)[C@H]1n1nnc([N+](=O)[O-])n1 do in these assays?
APP 5UTR inh: 14.6; BaF3 parental: 5.6; aSyn 5UTR inh: 88.3*; IEC-6 cytotox: -4.7; Ba/F3 V617F tox: 1.1; KLF5 inhibitor: -38.1

What do the screens show for `COC(=O)c1ccc2nc(-c3ccc4c(c3)OCO4)cn2c1`?
APP 5UTR inh: -90.0; BaF3 parental: 4.7; aSyn 5UTR inh: 95.2*; IEC-6 cytotox: -0.8; Ba/F3 V617F tox: 0.0; KLF5 inhibitor: -95.4

What do the screens show for `Fc1ccc(/C=C2\CCCC3=C2Nc2ncnn2C3c2ccc(F)cc2)cc1` (centres undefined)?
APP 5UTR inh: 56.4*; BaF3 parental: 5.8; aSyn 5UTR inh: 11.5; IEC-6 cytotox: -4.6; Ba/F3 V617F tox: -1.0; KLF5 inhibitor: -4.2

Results for Cn1cc([N+](=O)[O-])c(C(=O)Nc2cc(Oc3cccnc3)cc([N+](=O)[O-])c2)n1 ?
APP 5UTR inh: 96.5*; BaF3 parental: 50.7*; aSyn 5UTR inh: 61.3; IEC-6 cytotox: 24.0*; Ba/F3 V617F tox: 65.8*; KLF5 inhibitor: 1.2

Results for Cc1ccc(C(=O)N/N=C/c2ccc([N+](=O)[O-])s2)cc1 ?
APP 5UTR inh: 70.3*; BaF3 parental: 1.4; aSyn 5UTR inh: 107.6*; IEC-6 cytotox: -1.4; Ba/F3 V617F tox: -1.2; KLF5 inhibitor: -33.7

How did Cc1cc(-n2c(C)cc(C(=O)CSc3nc(N)cc(=O)[nH]3)c2C)no1 do in these assays?
BaF3 parental: 8.1; aSyn 5UTR inh: 6.5; IEC-6 cytotox: 0.9; Ba/F3 V617F tox: 3.1; KLF5 inhibitor: -12.2

Results for O=C1c2ccccc2C(=O)c2[nH]cnc21 ?
BaF3 parental: 6.0; aSyn 5UTR inh: 18.0; IEC-6 cytotox: 5.2; Ba/F3 V617F tox: -1.9; KLF5 inhibitor: -29.8

What do the screens show for `O=C1C(Cl)=C(NCCCN2CCOCC2)C(=O)N1CCc1ccccc1`?
APP 5UTR inh: 50.7*; BaF3 parental: 3.7; aSyn 5UTR inh: -125.9; IEC-6 cytotox: 7.7; Ba/F3 V617F tox: 5.1; KLF5 inhibitor: 19.0

How did C=CCn1c(-c2ccc(OC)cc2)nc2ccccc21 do in these assays?
APP 5UTR inh: -11.1; BaF3 parental: 37.7*; aSyn 5UTR inh: -73.3; IEC-6 cytotox: 1.3; Ba/F3 V617F tox: 42.2*; KLF5 inhibitor: -24.1

How did FC(F)Sc1ccc(-n2cc(-c3ccccc3)[n+]3c2CCC3)cc1 do in these assays?
APP 5UTR inh: -17.3; BaF3 parental: 69.0*; aSyn 5UTR inh: -9.7; IEC-6 cytotox: -2.4; Ba/F3 V617F tox: 59.7*; KLF5 inhibitor: -10.9

What do the screens show for `CCSc1nnc(-c2ccc(S(=O)(=O)N3CCCC3)cc2)n1C`?
APP 5UTR inh: 72.6*; BaF3 parental: 1.2; aSyn 5UTR inh: -35.6; IEC-6 cytotox: 1.5; Ba/F3 V617F tox: 0.0; KLF5 inhibitor: -6.4

What do the screens show for `Nc1ccc(Oc2cccc(Oc3ccc(N)cc3)c2)cc1`?
APP 5UTR inh: 49.4*; BaF3 parental: 7.9; aSyn 5UTR inh: 87.2*; IEC-6 cytotox: -2.2; Ba/F3 V617F tox: 2.1; KLF5 inhibitor: 25.7

What do the screens show for `O=[N+]([O-])c1ccc(Sc2cccc[n+]2[O-])c2nonc12`?
BaF3 parental: 104.8*; aSyn 5UTR inh: 84.8*; IEC-6 cytotox: 100.1*; Ba/F3 V617F tox: 99.0*; KLF5 inhibitor: 12.5

How did CC(C)C(NC(=O)/C=C/c1cccc([N+](=O)[O-])c1)C(C)C do in these assays?
APP 5UTR inh: -7.6; BaF3 parental: 2.9; aSyn 5UTR inh: 11.0; IEC-6 cytotox: -4.6; Ba/F3 V617F tox: -6.1; KLF5 inhibitor: -1.8

How did Cc1ccc(C(C)C)c(OCC(=O)Nc2ccc3c(c2)nc(CCN2CCCCC2)n3C)c1 do in these assays?
aSyn 5UTR inh: 110.3*; IEC-6 cytotox: 6.2; KLF5 inhibitor: -14.0

Results for CCN1CCN(C2=C(NS(=O)(=O)c3ccc(NC(C)=O)cc3)C(=O)c3ccccc3C2=O)CC1 ?
aSyn 5UTR inh: -3.1; IEC-6 cytotox: 11.1; KLF5 inhibitor: -5.3
